Holding throughout (test): DAPPL (digital affinity profiling via proximity ligation, sequencing); 10 mM Tris-HCl pH 7.5, 50 mM NaCl, 1 mM DTT, 4% glycerol, room temperature, 30 min; GST-TFs on glutathione beads, 16-mer random dsDNA library, 0.1% formaldehyde crosslink after washing; high values mean tight binding
For experiment [1], the target named is T1, FEV (Homo sapiens, UniProt Q99581 1-238).
T1 sequence: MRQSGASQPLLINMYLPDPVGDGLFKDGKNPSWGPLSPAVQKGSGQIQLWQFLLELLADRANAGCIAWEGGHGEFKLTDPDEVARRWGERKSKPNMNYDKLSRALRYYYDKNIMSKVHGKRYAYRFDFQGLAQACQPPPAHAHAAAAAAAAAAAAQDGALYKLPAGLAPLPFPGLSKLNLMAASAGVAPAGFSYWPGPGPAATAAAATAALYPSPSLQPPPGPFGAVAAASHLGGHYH
The conditions noted are these: protein: recombinant; tags: N-terminal GST; dsDNA, one strand shown. The gist of the method:
(§1)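 After expression in yeast as GST fusions, human transcription factors were bound to glutathione beads, DNA-barcoded and mixed with a tag-only sample. The pools were incubated with 200 nmole of a 16-mer random double-stranded DNA library in Tris/NaCl/DTT/glycerol buffer (30 min, room temperature), washed and crosslinked with 0.1% formaldehyde. Proximity ligation with BsaI/T4 ligase ran for 1 h at 37 °C, before PCR amplification and sequencing on an Illumina NextSeq500. Binding signal is a hexamer's read frequency for a factor divided by its frequency for the tag-only sample.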

Experiment [2] has as its target ETV5 (Homo sapiens, UniProt P41161 1-510). The conditions noted are these: protein: recombinant; tags: N-terminal GST; dsDNA, one strand shown. The gist of the method: as §1
Experiment [3] has as its target HSF1 (Homo sapiens, UniProt Q00613 1-529). The settings on record: protein: recombinant; tags: N-terminal GST; chain copies: 3; dsDNA, one strand shown. The gist of the method:
as §1

Experiment [4] deals with T2, SPIC (Homo sapiens, UniProt Q8N5J4 1-248).
T2 sequence: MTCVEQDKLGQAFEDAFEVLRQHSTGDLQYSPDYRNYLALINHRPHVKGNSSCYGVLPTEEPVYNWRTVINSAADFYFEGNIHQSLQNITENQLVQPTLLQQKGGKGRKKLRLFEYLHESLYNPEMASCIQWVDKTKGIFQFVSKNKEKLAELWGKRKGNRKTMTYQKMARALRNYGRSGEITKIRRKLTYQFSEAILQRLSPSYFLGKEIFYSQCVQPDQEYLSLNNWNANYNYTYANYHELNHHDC
The conditions noted are these: protein: recombinant; tags: N-terminal GST; dsDNA, one strand shown. The essentials:
as §1

The target of experiment [5] is ELF4 (Homo sapiens, UniProt Q99607 1-663). The settings on record: protein: recombinant; tags: N-terminal GST; dsDNA, one strand shown. The gist of the method: as §1
Experiment [6] deals with T3, ELK4 (Homo sapiens, UniProt P28324-2 1-405).
T3 sequence: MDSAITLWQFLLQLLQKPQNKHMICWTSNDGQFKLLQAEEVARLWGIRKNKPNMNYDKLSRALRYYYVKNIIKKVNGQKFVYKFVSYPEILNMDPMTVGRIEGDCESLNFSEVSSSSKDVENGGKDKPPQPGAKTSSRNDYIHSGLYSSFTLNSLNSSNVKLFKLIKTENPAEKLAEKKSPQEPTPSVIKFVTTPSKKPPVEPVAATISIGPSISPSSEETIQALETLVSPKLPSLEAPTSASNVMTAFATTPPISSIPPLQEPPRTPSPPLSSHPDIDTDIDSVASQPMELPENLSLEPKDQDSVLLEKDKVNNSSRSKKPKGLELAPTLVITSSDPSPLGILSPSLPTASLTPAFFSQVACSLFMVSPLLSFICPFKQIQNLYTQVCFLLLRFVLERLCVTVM
The conditions noted are these: protein: recombinant; tags: N-terminal GST; dsDNA, one strand shown. The essentials: as §1

Experiment [7] addresses T4, ETV2 (Homo sapiens, UniProt O00321 1-342).
T4 sequence: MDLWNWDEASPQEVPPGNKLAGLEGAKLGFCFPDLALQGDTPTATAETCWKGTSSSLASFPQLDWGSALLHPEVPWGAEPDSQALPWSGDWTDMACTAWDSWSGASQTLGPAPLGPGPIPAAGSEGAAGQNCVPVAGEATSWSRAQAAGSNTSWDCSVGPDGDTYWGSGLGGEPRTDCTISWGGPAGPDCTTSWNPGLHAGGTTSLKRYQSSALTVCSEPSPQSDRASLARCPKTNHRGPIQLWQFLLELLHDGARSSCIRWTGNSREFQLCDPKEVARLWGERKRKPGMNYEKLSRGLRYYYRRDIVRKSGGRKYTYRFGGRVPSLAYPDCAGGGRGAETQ
The settings on record: protein: recombinant; tags: N-terminal GST; dsDNA, one strand shown. The essentials: as §1

For experiment [8], the target named is T5, ELF3 (Homo sapiens, UniProt P78545 1-371).
T5 sequence: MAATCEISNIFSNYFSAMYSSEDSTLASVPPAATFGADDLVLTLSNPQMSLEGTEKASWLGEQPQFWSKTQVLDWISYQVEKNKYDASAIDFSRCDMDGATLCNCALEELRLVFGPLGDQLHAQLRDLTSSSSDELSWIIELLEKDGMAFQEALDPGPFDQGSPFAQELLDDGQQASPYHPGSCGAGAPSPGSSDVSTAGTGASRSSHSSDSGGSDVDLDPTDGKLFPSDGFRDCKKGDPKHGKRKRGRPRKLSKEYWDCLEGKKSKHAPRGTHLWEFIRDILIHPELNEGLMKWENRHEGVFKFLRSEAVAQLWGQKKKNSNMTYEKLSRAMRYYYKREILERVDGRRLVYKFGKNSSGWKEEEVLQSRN
The settings on record: protein: recombinant; tags: N-terminal GST; dsDNA, one strand shown. The essentials: as §1

For experiment [9], the target named is CRX (Homo sapiens, UniProt O43186 1-299). The conditions noted are these: protein: recombinant; tags: N-terminal GST; dsDNA, one strand shown. The essentials:
as §1

Experiment [10] concerns the target ETV1 (Homo sapiens, UniProt P50549 1-477). The conditions noted are these: protein: recombinant; tags: N-terminal GST; dsDNA, one strand shown. The gist of the method: as §1
The target of experiment [11] is T6, ERF (Homo sapiens, UniProt P50548 1-548).
T6 sequence: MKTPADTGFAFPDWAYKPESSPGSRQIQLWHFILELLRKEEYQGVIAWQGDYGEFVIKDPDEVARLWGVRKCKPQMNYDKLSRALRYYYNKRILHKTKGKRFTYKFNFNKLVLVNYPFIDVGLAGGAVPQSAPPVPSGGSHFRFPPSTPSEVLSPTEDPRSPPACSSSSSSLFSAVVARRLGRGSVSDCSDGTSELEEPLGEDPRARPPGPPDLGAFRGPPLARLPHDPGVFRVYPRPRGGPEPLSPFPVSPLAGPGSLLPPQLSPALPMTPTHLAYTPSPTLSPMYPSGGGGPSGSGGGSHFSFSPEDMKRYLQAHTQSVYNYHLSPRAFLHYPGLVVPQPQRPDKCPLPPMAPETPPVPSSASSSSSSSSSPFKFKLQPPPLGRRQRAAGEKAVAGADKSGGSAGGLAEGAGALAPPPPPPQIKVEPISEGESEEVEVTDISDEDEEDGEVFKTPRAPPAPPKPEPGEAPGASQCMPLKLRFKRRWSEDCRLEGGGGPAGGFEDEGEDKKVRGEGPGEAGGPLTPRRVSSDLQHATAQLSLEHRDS
The conditions noted are these: protein: recombinant; tags: N-terminal GST; dsDNA, one strand shown. The gist of the method: as §1

The target of experiment [12] is T7, ETV3L (Homo sapiens, UniProt Q6ZN32 1-361).
T7 sequence: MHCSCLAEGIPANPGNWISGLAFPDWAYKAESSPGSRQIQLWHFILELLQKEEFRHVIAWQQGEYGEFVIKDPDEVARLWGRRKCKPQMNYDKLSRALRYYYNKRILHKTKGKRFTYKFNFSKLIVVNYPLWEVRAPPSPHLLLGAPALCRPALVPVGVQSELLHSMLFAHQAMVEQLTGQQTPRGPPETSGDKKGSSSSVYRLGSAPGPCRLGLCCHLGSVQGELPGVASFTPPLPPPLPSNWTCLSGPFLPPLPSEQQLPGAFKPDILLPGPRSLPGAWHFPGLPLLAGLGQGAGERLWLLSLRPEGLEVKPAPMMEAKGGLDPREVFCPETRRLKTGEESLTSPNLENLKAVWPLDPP
The conditions noted are these: protein: recombinant; tags: N-terminal GST; dsDNA, one strand shown. The gist of the method: as §1

Experiment [13] addresses T8, ETS2 (Homo sapiens, UniProt P15036 1-469).
T8 sequence: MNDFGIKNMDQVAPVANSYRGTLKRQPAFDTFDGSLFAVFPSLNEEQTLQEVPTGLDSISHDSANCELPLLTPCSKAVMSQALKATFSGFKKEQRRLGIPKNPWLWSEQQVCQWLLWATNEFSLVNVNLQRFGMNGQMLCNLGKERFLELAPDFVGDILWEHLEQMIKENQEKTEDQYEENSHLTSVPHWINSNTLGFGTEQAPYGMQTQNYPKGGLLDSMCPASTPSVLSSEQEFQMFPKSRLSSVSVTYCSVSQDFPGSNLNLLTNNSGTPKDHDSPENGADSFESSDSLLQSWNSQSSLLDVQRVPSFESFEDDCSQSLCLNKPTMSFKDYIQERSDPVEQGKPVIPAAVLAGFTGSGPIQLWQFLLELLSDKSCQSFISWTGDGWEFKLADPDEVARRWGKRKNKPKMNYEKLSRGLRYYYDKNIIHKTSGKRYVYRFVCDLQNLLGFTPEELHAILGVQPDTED
The settings on record: protein: recombinant; tags: N-terminal GST; dsDNA, one strand shown. The essentials:
as §1

The target in experiment [14] is T9, SPDEF (Homo sapiens, UniProt O95238 1-335).
T9 sequence: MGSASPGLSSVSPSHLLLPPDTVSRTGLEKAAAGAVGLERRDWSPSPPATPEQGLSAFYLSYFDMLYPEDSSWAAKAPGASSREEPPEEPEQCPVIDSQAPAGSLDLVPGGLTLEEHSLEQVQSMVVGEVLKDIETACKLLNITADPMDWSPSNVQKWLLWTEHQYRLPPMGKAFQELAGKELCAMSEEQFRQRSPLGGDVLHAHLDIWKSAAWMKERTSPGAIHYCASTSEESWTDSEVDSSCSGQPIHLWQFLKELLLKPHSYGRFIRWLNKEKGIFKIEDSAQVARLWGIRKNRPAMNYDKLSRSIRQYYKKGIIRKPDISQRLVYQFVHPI
The settings on record: protein: recombinant; tags: N-terminal GST; dsDNA, one strand shown. The gist of the method:
as §1

In experiment [15] the target is T10, ETV7 (Homo sapiens, UniProt Q9Y603 1-341).
T10 sequence: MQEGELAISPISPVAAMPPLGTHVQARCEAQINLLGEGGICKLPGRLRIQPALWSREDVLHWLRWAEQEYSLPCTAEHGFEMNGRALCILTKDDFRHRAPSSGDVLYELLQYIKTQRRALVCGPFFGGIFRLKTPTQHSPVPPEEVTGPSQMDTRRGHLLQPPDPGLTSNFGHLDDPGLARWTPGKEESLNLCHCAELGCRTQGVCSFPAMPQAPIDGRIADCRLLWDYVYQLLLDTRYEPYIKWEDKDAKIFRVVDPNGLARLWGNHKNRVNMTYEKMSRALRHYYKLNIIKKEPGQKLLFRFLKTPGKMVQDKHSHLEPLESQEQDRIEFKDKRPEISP
The settings on record: protein: recombinant; tags: N-terminal GST; dsDNA, one strand shown. The essentials: as §1

Experiment [16] has as its target T11, ELF5 (Homo sapiens, UniProt Q9UKW6-2 1-255).
T11 sequence: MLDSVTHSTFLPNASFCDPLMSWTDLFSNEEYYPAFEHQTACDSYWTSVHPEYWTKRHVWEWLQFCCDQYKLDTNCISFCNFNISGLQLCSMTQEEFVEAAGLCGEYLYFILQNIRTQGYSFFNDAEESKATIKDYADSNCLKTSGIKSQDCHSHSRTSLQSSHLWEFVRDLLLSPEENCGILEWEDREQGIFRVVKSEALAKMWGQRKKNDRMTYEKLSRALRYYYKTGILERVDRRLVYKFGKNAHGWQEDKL
The settings on record: protein: recombinant; tags: N-terminal GST; dsDNA, one strand shown. The essentials:
as §1

Experiment [17] concerns the target T12, ETV3 (Homo sapiens, UniProt P41162-2 1-143).
T12 sequence: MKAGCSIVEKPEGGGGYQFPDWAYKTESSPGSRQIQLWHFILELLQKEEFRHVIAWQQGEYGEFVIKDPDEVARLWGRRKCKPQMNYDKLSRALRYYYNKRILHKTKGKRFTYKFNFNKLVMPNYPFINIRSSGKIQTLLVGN
The conditions noted are these: protein: recombinant; tags: N-terminal GST; dsDNA, one strand shown. The essentials:
as §1

In experiment [18] the target is ETV6 (Homo sapiens, UniProt P41212 1-452). The conditions noted are these: protein: recombinant; tags: N-terminal GST; dsDNA, one strand shown. The essentials:
as §1

We go through one sequence from publication PMC7862700, “An all-to-all approach to the identification of sequence-specific readers for epigenetic DNA modifications on cytosine”.

Chain of ELF4 (Q99607 whole entry): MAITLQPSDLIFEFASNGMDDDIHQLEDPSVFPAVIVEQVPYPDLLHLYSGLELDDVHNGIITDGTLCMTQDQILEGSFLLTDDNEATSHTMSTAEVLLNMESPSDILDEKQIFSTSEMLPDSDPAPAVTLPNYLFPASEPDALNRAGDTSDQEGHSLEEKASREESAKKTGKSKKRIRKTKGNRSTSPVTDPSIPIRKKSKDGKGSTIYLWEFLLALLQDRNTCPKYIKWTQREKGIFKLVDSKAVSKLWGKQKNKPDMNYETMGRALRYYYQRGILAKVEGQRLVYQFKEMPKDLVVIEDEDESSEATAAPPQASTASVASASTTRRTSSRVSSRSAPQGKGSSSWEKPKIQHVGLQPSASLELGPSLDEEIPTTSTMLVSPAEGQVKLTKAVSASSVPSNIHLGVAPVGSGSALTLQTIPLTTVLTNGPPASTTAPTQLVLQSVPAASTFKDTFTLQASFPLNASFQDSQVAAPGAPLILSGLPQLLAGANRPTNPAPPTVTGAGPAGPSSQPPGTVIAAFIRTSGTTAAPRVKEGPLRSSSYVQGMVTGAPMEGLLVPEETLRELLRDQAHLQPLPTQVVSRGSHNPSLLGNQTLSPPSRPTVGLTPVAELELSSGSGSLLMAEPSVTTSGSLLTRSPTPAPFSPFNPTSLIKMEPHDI
Chain of ETV6 (P41212 whole entry): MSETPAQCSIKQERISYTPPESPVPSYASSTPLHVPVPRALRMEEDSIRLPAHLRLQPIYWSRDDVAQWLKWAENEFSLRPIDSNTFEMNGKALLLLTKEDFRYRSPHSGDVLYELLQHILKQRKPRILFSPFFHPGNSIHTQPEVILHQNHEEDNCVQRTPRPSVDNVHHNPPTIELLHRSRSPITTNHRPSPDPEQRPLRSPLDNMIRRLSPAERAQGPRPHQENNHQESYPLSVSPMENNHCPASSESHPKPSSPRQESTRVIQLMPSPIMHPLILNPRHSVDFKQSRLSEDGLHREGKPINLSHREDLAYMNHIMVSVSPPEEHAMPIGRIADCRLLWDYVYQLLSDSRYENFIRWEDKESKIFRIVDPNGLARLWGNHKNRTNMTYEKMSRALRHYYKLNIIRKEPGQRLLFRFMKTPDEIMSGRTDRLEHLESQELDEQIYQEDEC
Chain of HSF1 (Q00613 whole entry): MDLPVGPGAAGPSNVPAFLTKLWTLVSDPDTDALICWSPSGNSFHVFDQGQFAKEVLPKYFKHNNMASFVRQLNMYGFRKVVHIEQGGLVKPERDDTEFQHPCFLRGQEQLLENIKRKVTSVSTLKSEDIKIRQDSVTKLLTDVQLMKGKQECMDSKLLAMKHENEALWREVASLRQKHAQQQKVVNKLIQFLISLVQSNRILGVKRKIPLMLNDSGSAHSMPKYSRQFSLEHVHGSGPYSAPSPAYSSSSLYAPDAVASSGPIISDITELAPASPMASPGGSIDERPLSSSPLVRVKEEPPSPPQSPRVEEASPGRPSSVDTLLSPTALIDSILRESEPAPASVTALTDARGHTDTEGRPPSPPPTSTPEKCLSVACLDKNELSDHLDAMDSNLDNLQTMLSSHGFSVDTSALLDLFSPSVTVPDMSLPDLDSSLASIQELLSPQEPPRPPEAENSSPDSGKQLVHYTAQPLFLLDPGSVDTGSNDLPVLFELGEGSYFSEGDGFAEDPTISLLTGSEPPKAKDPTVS
Chain of ETV5 (P41161 whole entry): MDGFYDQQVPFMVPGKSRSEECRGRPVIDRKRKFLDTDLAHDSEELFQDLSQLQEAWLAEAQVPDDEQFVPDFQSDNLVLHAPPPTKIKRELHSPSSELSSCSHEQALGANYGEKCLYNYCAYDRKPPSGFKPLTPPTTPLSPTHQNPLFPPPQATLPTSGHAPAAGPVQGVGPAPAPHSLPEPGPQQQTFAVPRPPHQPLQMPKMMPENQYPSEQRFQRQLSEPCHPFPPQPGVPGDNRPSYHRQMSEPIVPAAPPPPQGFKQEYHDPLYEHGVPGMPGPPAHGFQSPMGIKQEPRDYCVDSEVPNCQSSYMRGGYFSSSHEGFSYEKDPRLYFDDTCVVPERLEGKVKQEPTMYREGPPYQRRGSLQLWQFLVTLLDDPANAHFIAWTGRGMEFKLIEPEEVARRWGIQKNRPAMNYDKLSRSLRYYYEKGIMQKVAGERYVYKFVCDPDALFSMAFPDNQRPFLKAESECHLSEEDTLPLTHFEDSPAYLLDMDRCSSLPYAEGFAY
Chain of CRX (O43186 whole entry): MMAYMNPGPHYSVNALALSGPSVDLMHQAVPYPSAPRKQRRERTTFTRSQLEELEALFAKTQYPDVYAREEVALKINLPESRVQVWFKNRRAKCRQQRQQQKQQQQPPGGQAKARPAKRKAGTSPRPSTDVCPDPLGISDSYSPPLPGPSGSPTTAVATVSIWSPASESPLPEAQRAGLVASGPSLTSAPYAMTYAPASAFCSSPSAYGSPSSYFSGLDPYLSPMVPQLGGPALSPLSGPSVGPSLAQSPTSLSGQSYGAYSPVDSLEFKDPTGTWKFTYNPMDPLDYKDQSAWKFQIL
Chain of ETV1 (P50549 whole entry): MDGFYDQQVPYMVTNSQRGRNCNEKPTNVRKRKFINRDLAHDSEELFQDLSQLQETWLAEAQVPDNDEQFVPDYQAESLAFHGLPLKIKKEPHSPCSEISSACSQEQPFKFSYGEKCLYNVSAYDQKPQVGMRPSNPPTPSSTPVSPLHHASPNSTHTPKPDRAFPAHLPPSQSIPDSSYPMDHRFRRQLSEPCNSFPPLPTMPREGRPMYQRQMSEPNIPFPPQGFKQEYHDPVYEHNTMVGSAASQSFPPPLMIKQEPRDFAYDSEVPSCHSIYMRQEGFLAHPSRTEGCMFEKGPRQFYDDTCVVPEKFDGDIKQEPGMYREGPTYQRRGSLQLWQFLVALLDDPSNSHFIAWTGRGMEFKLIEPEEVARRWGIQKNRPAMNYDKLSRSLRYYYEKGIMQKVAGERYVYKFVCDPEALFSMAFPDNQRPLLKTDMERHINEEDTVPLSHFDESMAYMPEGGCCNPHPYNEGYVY

For the sequence TTGGCA, the binding signal in [1] is 1.13 fold enrichment (6-mer frequency, TF over GST control); in [2], 1.07 fold enrichment (6-mer frequency, TF over GST control); in [3], 1.04 fold enrichment (6-mer frequency, TF over GST control); in experiment [4], 1.17 fold enrichment (6-mer frequency, TF over GST control); in experiment [5], 1.16 fold enrichment (6-mer frequency, TF over GST control); in [6] it was 1.34 fold enrichment (6-mer frequency, TF over GST control). Moreover, the binding signal was 1.25 fold enrichment (6-mer frequency, TF over GST control) in experiment [7]; 1.07 fold enrichment (6-mer frequency, TF over GST control) in experiment [8]; 1.12 fold enrichment (6-mer frequency, TF over GST control) in [9]; 1.18 fold enrichment (6-mer frequency, TF over GST control) in [10]; 1.19 fold enrichment (6-mer frequency, TF over GST control) in experiment [11]; 1.14 fold enrichment (6-mer frequency, TF over GST control) in [12]. Also, the binding signal in [13] is 1.13 fold enrichment (6-mer frequency, TF over GST control); in [14] it was 1.12 fold enrichment (6-mer frequency, TF over GST control); in experiment [15], 1.09 fold enrichment (6-mer frequency, TF over GST control); in experiment [16], 1.01 fold enrichment (6-mer frequency, TF over GST control); in experiment [17] it was 1.17 fold enrichment (6-mer frequency, TF over GST control); in experiment [18], 1.19 fold enrichment (6-mer frequency, TF over GST control).
